Measurements: PubChem BioAssay AID1159580 (chemical genetic matrix, 2015)
“And” between values parts separate entries of the source, which are not always exact repeats. Identical values can stand only once. The whole screen tested about 5,500 compounds, of which about 2,000 (36%) were called active. About 18% were inconclusive and are not listed. Cut-off read from the data, not from the text of the source: active = normalized growth mostly below about 0.91 (no sharp cut-off); inconclusive = no clear call, values can overlap the other calls; inactive = mostly above about 0.92. The list shows a part of the results.

Experiment: chemical genetic growth profiling, strain panel (AID 1159580);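 note: tested at 20 µM; growth read once vehicle control cultures reached saturation at 30 °C; 1 = growth at the plate median or of vehicle wells; lower values mean less growth of the strain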
Settings: S. cerevisiae deletion strains, growth OD

Measured: normalized growth

C[C@H](N)[C@H](O)c1ccc(O)c(O)c1
inactive: locus YAL013W, strain DEP1, stronger effect = lower value 1 | locus YAL021C, strain ccr4, stronger effect = lower value 1.01 | locus YAL026C, strain drs2, stronger effect = lower value 1.01 | locus YAL030W, strain snc1, stronger effect = lower value 1 | locus YBL061C, strain skt5, stronger effect = lower value 1.01 | locus YBR009C, strain hhf1, stronger effect = lower value 0.997 | locus YBR021W, strain FUR4, stronger effect = lower value 0.991 | locus YBR023C, strain chs3, stronger effect = lower value 0.999 | locus YBR171W, strain sec66, stronger effect = lower value 0.991 | locus YBR229C, strain ROT2, stronger effect = lower value 0.991 | locus YBR231C, strain swc5, stronger effect = lower value 0.982 | locus YBR279W, strain paf1, stronger effect = lower value 1.02 | locus YCL011C, strain gbp2, stronger effect = lower value 1.01 | locus YCL016C, strain dcc1, stronger effect = lower value 0.987 | locus YCL029C, strain bik1, stronger effect = lower value 0.993 | locus YCL061C, strain MRC1, stronger effect = lower value 1 | locus YCL069W, strain vba3, stronger effect = lower value 1.01 | locus YCR088W, strain abp1, stronger effect = lower value 1 | locus YDL005C, strain med2, stronger effect = lower value 0.996 | locus YDL035C, strain GPR1, stronger effect = lower value 1 | locus YDL040C, strain nat1, stronger effect = lower value 1 | locus YDL074C, strain BRE1, stronger effect = lower value 0.983 | locus YDL101C, strain DUN1, stronger effect = lower value 0.992 | locus YDL185W, strain tfp1, stronger effect = lower value 0.982 | locus YDL192W, strain arf1, stronger effect = lower value 0.979 | locus YDR001C, strain nth1, stronger effect = lower value 1.01 | locus YDR069C, strain doa4, stronger effect = lower value 1.01 | locus YDR101C, strain arx1, stronger effect = lower value 1.01 | locus YDR137W, strain rgp1, stronger effect = lower value 1 | locus YDR159W, strain sac3, stronger effect = lower value 1.01 | locus YDR162C, strain NBP2, stronger effect = lower value 0.999 | locus YDR195W, strain ref2 0.991 | locus YDR297W, strain sur2, stronger effect = lower value 1.01 | locus YDR318W, strain mcm21, stronger effect = lower value 0.98 | locus YDR334W, strain swr1, stronger effect = lower value 0.997 | locus YDR335W, strain msn5, stronger effect = lower value 1.01 | locus YDR388W, stronger effect = lower value 0.992 | locus YDR392W, strain spt3, stronger effect = lower value 0.926 | locus YDR502C, strain sam2, stronger effect = lower value 0.99 | locus YEL003W, strain gim4, stronger effect = lower value 1.01 | locus YEL037C, strain rad23, stronger effect = lower value 1 | locus YEL061C, strain CIN8 (second series), stronger effect = lower value 1.01 | locus YEL061C, strain CIN8, stronger effect = lower value 1 | locus YER015W, strain faa2, stronger effect = lower value 1 | locus YER016W, strain bim1, stronger effect = lower value 1.01 | locus YER110C, stronger effect = lower value 0.97 | locus YER111C, strain swi4, stronger effect = lower value 1 | locus YER155C, strain BEM2 (second series), stronger effect = lower value 0.994 | locus YER155C, strain BEM2, stronger effect = lower value 0.999 | locus YER167W, strain BCK2, stronger effect = lower value 1.02 | locus YFR010W, strain ubp6, stronger effect = lower value 1 | locus YGL078C, strain dbp3, stronger effect = lower value 0.962 | locus YGL086W, strain mad1, stronger effect = lower value 0.996 | locus YGL167C, strain pmr1, stronger effect = lower value 0.995 | locus YGL173C, strain kem1, stronger effect = lower value 1.01 | locus YGL227W, strain vid30, stronger effect = lower value 0.992 | locus YGL240W, strain doc1, stronger effect = lower value 1.01 | locus YGL248W, strain PDE1, stronger effect = lower value 0.988 | locus YGL253W, strain hxk2, stronger effect = lower value 1.02 | locus YGR135W, strain pre9, stronger effect = lower value 0.948 | locus YGR252W, strain gcn5, stronger effect = lower value 0.91 | locus YHR013C, strain ard1, stronger effect = lower value 1.01 | locus YHR027C, strain rpn1, stronger effect = lower value 0.996 | locus YHR030C, strain SLT2, stronger effect = lower value 1.01 and 1 | locus YHR079C, strain IRE1 (second series), stronger effect = lower value 0.993 | locus YHR079C, strain IRE1, stronger effect = lower value 1 | locus YHR094C, strain hxt1, stronger effect = lower value 0.991 | locus YHR129C, strain ARP1, stronger effect = lower value 0.996 | locus YHR142W, strain chs7, stronger effect = lower value 0.993 | locus YHR200W, strain rpn10, stronger effect = lower value 0.985 | locus YIL066C, strain RNR3, stronger effect = lower value 0.998 | locus YIL073C, strain SPO22, stronger effect = lower value 1.01 | locus YIL125W, strain kgd1, stronger effect = lower value 0.975 | locus YIR030C, strain dcg1, stronger effect = lower value 0.988 | locus YJL092W, strain hpr5, stronger effect = lower value 1 | locus YJL095W, strain BCK1 (second series), stronger effect = lower value 1.01 | locus YJL095W, strain BCK1, stronger effect = lower value 0.978 and 1.02 | locus YJL115W, strain asf1, stronger effect = lower value 1.01 | locus YJL129C, strain trk1, stronger effect = lower value 0.986 | locus YJL134W, strain LCB3, stronger effect = lower value 1 | locus YJL154C, strain vps35, stronger effect = lower value 1.01 | locus YJL164C, strain tpk1, stronger effect = lower value 1.01 | locus YJL166W, strain qcr8, stronger effect = lower value 0.992 | locus YJL168C, strain set2, stronger effect = lower value 0.978 | locus YJL187C, strain SWE1 (second series), stronger effect = lower value 0.985 | locus YJL187C, strain SWE1, stronger effect = lower value 0.998 | locus YJR043C, strain POL32, stronger effect = lower value 1.01
